# Compound activity: PubChem, several laboratories
# Hits are enriched below; roughly 2% of the tested compounds scored in any of these assays.
# GalR3 antagonist: antagonists of human GalR3. O60755. HEK293 GalR3-CNG cAMP membrane potential fluorescence; galR3 body fused to GalR1 C-terminus. inhibition, % at 3 µM. 360,000 tested, 0.44% active. AID 651719;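 active means inhibition above the screen-wide average plus 3 SD, cut at about 13% in these data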;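 further: forskolin and galanin both at EC90 stimulate the cells; cAMP rise reported by CNG channel membrane potential dye signal; 0% = forskolin plus galanin with DMSO and 100% = forskolin alone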
# Target sequence (O60755 1-299 limits assumed): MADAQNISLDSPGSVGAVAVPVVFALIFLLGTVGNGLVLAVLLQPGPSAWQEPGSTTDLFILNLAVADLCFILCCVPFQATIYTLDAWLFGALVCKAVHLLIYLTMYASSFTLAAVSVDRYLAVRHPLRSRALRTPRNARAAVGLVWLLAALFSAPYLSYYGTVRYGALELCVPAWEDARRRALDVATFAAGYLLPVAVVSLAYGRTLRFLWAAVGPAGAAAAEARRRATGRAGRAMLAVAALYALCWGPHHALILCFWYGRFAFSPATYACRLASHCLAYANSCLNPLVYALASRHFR
# COUP-TFII inh: inhibitors of human COUP-TFII (NR2F2); AID 686940; P24468; inhibition, % at 8.6 µM; HEK293T NGFI-A luciferase reporter, luminescence; 370,000 tested, 0.7% active;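 active means inhibition above a per-plate cutoff, mean inhibition of test wells between control levels plus 3 SD, cut at about 38% in these data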;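 further: cells cotransfected with COUP-TFII expression vector driving the NGFI-A reporter; 0% = median of COUP-TF2 test wells and 100% = reporter-only cells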
# Gli-Sufu antag: antagonists of Gli-Sufu signaling; Sufu-KO-LIGHT fibroblasts, Gli luciferase reporter luminescence; inhibition, % at 5 µM; 340,000 tested, 0.74% active;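 active means inhibition above about 55%, limit read from the data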;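 further: 0% = DMSO-treated cells and 100% = wells with medium but no cells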
# 697 NFkB inh: lowers PMA/ionomycin-induced NF-kB signal in 697 B cells. 697 B-cell NF-kB luciferase reporter, 16 h. 330,000 tested, 0.33% active. inhibition, % at 4 µM; in the data active means inhibition above about 35%
# Jurkat NFkB inh: lowers PMA/ionomycin-induced NF-kB signal in Jurkat cells | PMA/ionomycin-induced NF-kB luciferase reporter, luminescence | inhibition, % at 4 µM | 330,000 tested, 0.53% active | AID 435003; in the data active means inhibition above about 50%
# 697 NFkB conf: inhibitors of the PMA/ionomycin-induced NF-kB reporter in 697 B cells, retest | inhibition, % at 4 µM | 697 B-cell NF-kB luciferase, 16 h | 2,000 tested, 35% active | shares compounds with 697 NFkB inh | AID 449746; in the data active means inhibition mostly above about 28%, no sharp cut-off; inactive means mostly below about 22%
# Active calls of the source: *; i = inactive; · = not tested or not shown.
SMILES,GalR3 antagonist,COUP-TFII inh,Gli-Sufu antag,697 NFkB inh,Jurkat NFkB inh,697 NFkB conf
CCOc1ccc(/C=C2\SC(=S)N(CCC(=O)Nc3ccc(C(=O)O)cc3)C2=O)cc1,-9.3,1.4,7.6,80.5*,-2.8,76.8*
O=C(c1ccoc1)N1CCC2(CC1)Oc1ccc(F)cc1C(=O)C21CC(c2ccc(Cl)cc2)=NO1 (stereo not given),-5.0,10.8,6.8,36.4*,17.9,18.6
O=C(NCCc1ccccc1)OCc1cn(Cc2ccc(F)cc2)nn1,·,6.6,·,·,·,·
COc1ccc(/C=C2\SC(=S)N(CCCC(=O)NNC(=O)c3ccccc3O)C2=O)cc1,-0.6,25.3,25.5,73.5*,4.0,68.5*
Cc1ccnc(NS(=O)(=O)c2cc([N+](=O)[O-])ccc2C)c1,1.4,-2.1,-3.7,36.5*,-6.4,-4.3
Cn1cc(CN2CCN(c3ccc(Cl)cn3)CC2)c(-c2ccccc2F)n1,-0.5,-11.1,8.5,8.0,-6.8,·
COC(=O)NCC(c1ccco1)N1CCN(c2ccc(OC)cc2)CC1 (stereo not given),4.8,-15.6,2.1,-3.9,-4.1,·
O=[N+]([O-])c1ncccc1OCCOc1ccc(Cl)cc1Cl,·,1.2,·,·,·,·
COc1cc(O)c(C(CC(=O)N2CCCC(C)C2)c2ccccc2)c(OC)c1 (stereo not given),·,4.9,·,·,·,·
Cc1cc(OC(=O)c2ccccc2Cl)cc(=O)n1C,-2.6,13.3,16.4,39.1*,10.0,47.5*
O=C(COc1ccccc1)Nc1nc(-c2ccc(S(=O)(=O)N3CCOCC3)cc2)cs1,-2.9,15.1,-1.2,-22.7,4.4,·
COc1ccc(S(=O)(=O)Nc2ccc(F)cc2)cc1N(C)S(=O)(=O)c1ccc(Cl)cc1,-4.7,14.2,-1.3,-8.0,20.9,·
CCN(Cc1cn(Cc2ccccc2)nn1)S(=O)(=O)c1ccccc1Br,·,3.5,·,·,·,·
CCN(CC)C(=O)c1ccc2c(c1)NC(=O)C(C)(C)O2,·,-5.8,·,·,·,·
CC(=O)Nc1ccc(NC(=O)CSc2nnc(-c3cccs3)n2N)cc1,-5.5,-15.1,3.3,39.9*,18.7,-1.4
COc1ccc(N(CC(=O)N2CCN(c3ccc(Cl)cc3)CC2)S(=O)(=O)c2c(C)n[nH]c2C)cc1,-2.5,22.0,37.9,36.6*,13.6,31.6*
CC(C)[C@H](N)c1nnc(SCC(=O)c2ccc(Cl)cc2)o1,-6.2,-0.2,16.3,58.0*,6.6,35.3*
COC(=O)[C@]12CCCCC=C1N(Cc1ccc(OC)cc1)C(=O)[C@@H]2CC(=O)N1CCN(C(=O)C2CC2)CC1,·,-1.7,·,·,·,·
CNC(=O)C(=O)NCCN1CCN(C(=O)c2ccc([N+](=O)[O-])cc2)CC1,3.6,4.7,2.3,35.1*,9.7,14.7
CN1CC=C(c2ccccc2)N(c2ccccc2)C1=O,·,11.4,·,·,·,·
CCOc1cc(/C=N/NC(=O)c2ccc(NC(=O)C3CC3)cc2)ccc1O,-3.6,4.6,2.6,38.5*,22.0,19.3
COC(=O)c1ccccc1NC(=O)c1ccc(-c2ccc(Br)cc2)o1,0.1,0.2,26.6,-367.2,6.6,-286.4
CCNC(=O)N(C)[C@H]1C[C@H]2c3[nH]c4c(-c5ccccc5)cccc4c3CCN2C(=O)[C@H]1[C@H](C)O,-3.0,3.5,·,·,·,·
CC1=CC(C)(C)Nc2ccc(OC(=O)c3ccco3)cc21,-1.7,12.8,8.8,78.6*,13.9,38.2*
Cc1ccc(-c2csc(NC(=O)COc3ccc(N(C)S(=O)(=O)c4ccc(C)cc4)cc3)n2)cc1,-2.8,7.5,7.0,-28.8,11.1,·
SMILES,GalR3 antagonist,COUP-TFII inh,Gli-Sufu antag,697 NFkB inh,Jurkat NFkB inh,697 NFkB conf
CC(=O)N[C@@H]1C[C@@H]2O[C@@H](CO)CC[C@@H]2O[C@@H]1CCc1ccc(C#CC2(O)CCCC2)cc1,·,-18.2,·,·,·,·
CCCN1C(=O)/C(=C/c2c(N3CCNC(=O)C3CC(=O)OCC)nc3c(C)cccn3c2=O)SC1=S (stereo not given),·,·,0.9,36.7*,10.0,36.3*
N#Cc1ccc(/C=C2\CC3(OC(=O)c4ccccc4)CCCN2C3)cc1 (stereo not given),·,-35.1,·,·,·,·
CCOC(=O)N1CCN(C(=O)C[C@@H]2C(=O)N(Cc3ccc(OC)cc3)/C3=C/CCCCC[C@@]32C(=O)OCC)CC1,·,18.2,·,·,·,·
CCOC(=O)c1cc2c(=O)n3ccccc3nc2n(C)c1=NC(=O)c1c(-c2c(F)cccc2Cl)noc1C,-4.5,18.8,2.6,48.5*,-15.5,4.8
CCOC(=O)N1CCN(C(=O)C[C@H]2C[C@@]3(C(=O)OC)C(=C[C@H](C4CCCC4)O[C@@H]3C)N(CCc3ccc(OC)c(OC)c3)C2=O)CC1,·,-3.7,·,·,·,·
COC(=O)c1[nH]c2ccc(C)cc2c1NC(=O)Nc1ccccc1OC,2.2,-31.4,5.8,35.7*,9.0,25.9*
CCOc1ccccc1CNc1nnnn1C,-10.4,-9.7,·,4.5,1.3,·
CC1(C)Cc2nc3sc4c(NCCO)ncnc4c3cc2CS1,-0.8,-20.2,-2.8,14.2,-18.0,·
O=C(Nc1cccc2nsnc12)c1ccc(-c2ccc(Br)cc2)o1,2.2,-6.2,37.7,-42.4,-23.9,·
Oc1[nH]c2ccccc2c1N=Nc1nc(Nc2ccccc2)nc(N2CCOCC2)n1,-3.8,-14.3,13.3,53.2*,-2.2,52.0*
CC[C@]12c3[nH]c4cc(CCC(=O)N(C)C)ccc4c3CCN1C(=O)[C@@H](CC(=O)NCCN1CCOCC1)C[C@@H]2C(=O)N1CCN(C(=O)c2ccco2)CC1,-2.9,-0.4,-11.2,-0.3,·,·
CCSC1=C(C#N)C(c2ccc(Cl)cc2)C2=C(CCCC2=O)N1 (stereo not given),-4.7,19.9,0.4,35.2*,3.8,13.4
CC(=O)c1c(-c2ccccc2)c2cc(Cl)ccc2[nH]c1=O,-4.2,6.3,1.4,36.2*,-1.5,-6.1
CCc1ccc2[nH]c3nc(N/N=C/c4cccc(O)c4)nnc3c2c1,1.0,-2.2,28.5,60.5*,22.1,76.4*
COC(=O)C1=C(C)N(Cc2cccc(C(F)(F)F)c2)C(=NCc2ccccc2C(F)(F)F)NC1c1cccc(F)c1 (stereo not given),-6.1,2.8,·,·,·,·
COC(=O)Nc1nnc(COc2ccccc2)s1,-3.3,-7.4,24.3,-6.8,-7.4,·
CC1=CC(C)(C)N2C(=O)C(=O)c3cc(OC(=O)c4ccco4)cc1c32,12.2,-6.9,-3.2,10.9,45.7,·
Cc1ccc2c(c1)N(CCCC(=O)N(C)Cc1ccccc1F)C(=O)CO2,·,10.9,·,·,·,·
NS(=O)(=O)c1ccc(CCNC(=O)CSc2nc3ccsc3c(=O)n2CC2CCC(C(=O)O)CC2)cc1 (stereo not given),-4.8,-8.0,-11.6,35.6*,3.4,9.6
CNC(=O)c1cc(Nc2nnc(-c3ccc(O)cc3)c3ccccc23)ccc1OC,-1.8,-10.1,-8.4,35.4*,8.3,28.9*
Cc1nn(C(C)(C)C)c(OC(=O)c2ccc(Br)o2)c1Sc1ccccc1,-7.0,-1.6,6.8,36.3*,8.8,31.1*
